# Measured values taken from PubChem BioAssay (Tox21).
# Values joined by “and” are separate entries in the source; they are usually repeats but may differ in a detail not shown here. Equal entries are not always repeated. Results filed as inconclusive are left out. Where a call stands in place of a potency, no number is given. Some structures have more than one record in an assay (separate samples or runs), and their calls can disagree. Active and inactive are the calls of the source. Calls follow the shape of the full dose curve.
# Target: Muscarinic acetylcholine receptor M1 (Homo sapiens) (UniProt P11229)
# Sequence (P11229 whole entry, looked up): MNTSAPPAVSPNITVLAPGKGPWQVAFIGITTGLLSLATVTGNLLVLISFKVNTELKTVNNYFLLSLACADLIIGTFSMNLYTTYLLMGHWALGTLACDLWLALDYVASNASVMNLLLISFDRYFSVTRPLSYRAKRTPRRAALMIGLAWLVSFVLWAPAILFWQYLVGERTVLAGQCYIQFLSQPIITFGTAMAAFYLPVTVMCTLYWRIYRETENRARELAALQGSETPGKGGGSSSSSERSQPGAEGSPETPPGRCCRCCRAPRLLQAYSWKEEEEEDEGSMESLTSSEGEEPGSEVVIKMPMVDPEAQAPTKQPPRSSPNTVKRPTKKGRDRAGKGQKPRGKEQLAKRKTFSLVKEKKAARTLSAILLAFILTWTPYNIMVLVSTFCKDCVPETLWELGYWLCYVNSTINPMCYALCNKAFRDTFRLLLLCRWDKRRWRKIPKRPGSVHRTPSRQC
# Test: Cholinergic receptor muscarinic 1 (CHRM1) small molecule antagonists, cell-based qHTS assay (AID 1963588); also: nearly all actives have a fitted effect of over 40% in size
# Settings: CHRM1-CHO antagonist mode, calcium flux fluorescence; series mostly up to 61.5 µM
# Outline: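 Compounds were tested at 15 concentrations in three independent runs. Dye-loaded CHRM1-CHO cells were exposed 5 min at room temperature before stimulation by acetylcholine added at 50nM. Intracellular calcium was read kinetically on FDSS for 3 min.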
# Potency is read from the fitted curve at half-maximal effect.
row,SMILES,Potency
1,CCCCCCCCCCCCCCCC[N+](C)(C)C,2.03 µM (active) and 840 nM (active)
2,CC(C)=C[C@@H]1[C@@H](C(=O)OCc2coc(Cc3ccccc3)c2)C1(C)C,inactive
3,CCCCCCCCCC(CC)c1ccc(S(=O)(=O)O)cc1 (stereo not drawn),inactive
4,COP(=S)(OC)Oc1cc(Cl)c(Cl)cc1Cl,inactive
5,CC(=O)C(C)(C)C,inactive
6,CCOP(=O)(CN(CCO)CCO)OCC,inactive
7,c1ccc(Nc2ccc3ccccc3c2)cc1,inactive
8,Nc1ccc(Cl)cc1N,inactive
9,COC(=O)c1ccccc1CS(=O)(=O)NC(=O)Nc1nc(OC)cc(OC)n1,inactive
10,C1CN2CCN1CC2,inactive

# Target: Muscarinic acetylcholine receptor M1 (Homo sapiens) (UniProt P11229)
# Test: Cholinergic receptor muscarinic 1 (CHRM1) small molecule agonists, cell-based qHTS assay (AID 1963589); also: nearly all actives have a fitted effect of over 35% in size
# Settings: CHRM1-CHO cells, agonist mode, calcium flux fluorescence; series mostly up to 76.8 µM
# Outline: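 Calcium flux read-out: kinetic fluorescence at 1 sec intervals after pin-tool compound addition to dye-loaded CHRM1-CHO cells (human M1). Agonist mode; 15 concentrations tested in triplicate independent runs.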
row,SMILES,Potency
1,Cc1ccc(N)cc1Cl,inactive
2,O=C(O)COc1cc(Cl)c(Cl)cc1Cl,inactive
3,Clc1ccc(Cl)c(Cl)c1,inactive
4,CCOC(=O)CC(SP(=O)(OC)OC)C(=O)OCC (stereo not drawn),inactive
5,CCCC[n+]1ccc(C)cc1,inactive
6,COc1ccc(N)cc1,inactive
7,O=C(O)c1ccc(=O)[nH]c1,inactive
8,c1ccc(NNc2ccccc2)cc1,inactive
9,CCCSC(=O)Cl,inactive
10,O=C1C2CC=CCC2C(=O)N1SC(Cl)(Cl)Cl (stereo not drawn),inactive and 38.3 µM (active)
11,CNC(=O)N(C)c1nnc(C(C)(C)C)s1,inactive
12,COc1cc(N)c(Cl)cc1C(=O)NC1CN2CCC1CC2 (stereo not drawn),inactive
13,CCCCCCCCCl,inactive
14,COc1cc(OC)nc(NC(=O)NS(=O)(=O)c2ncccc2C(=O)N(C)C)n1,inactive
15,NC(=S)c1c(Cl)cccc1Cl,inactive
16,NNC(N)=S,inactive
17,OCCCCO,inactive

row,SMILES,Potency
1,NNC(=O)c1ccccc1,inactive
2,CCCCCCCCCCCCCCCCCC(=O)O,inactive
3,O=C(NC(=O)c1c(F)cccc1F)Nc1ccc(Cl)cc1,inactive
4,Nc1ccc(Cl)c(Cl)c1,inactive
5,CCOP(=O)(OCC)OP(=O)(OCC)OCC,inactive
6,CC1C=[C-]C=C1.[C-]#[O+].[C-]#[O+].[C-]#[O+].[Mn],inactive
7,CCOP(=O)(OCC)SCCSCC,inactive
8,CC(C)=C[C@@H]1[C@@H](C(=O)OCc2coc(Cc3ccccc3)c2)C1(C)C,inactive
9,CCCCCCCCCC(CC)c1ccc(S(=O)(=O)O)cc1 (stereo not drawn),inactive
10,COP(=S)(OC)Oc1cc(Cl)c(Cl)cc1Cl,inactive
11,CC(=O)C(C)(C)C,inactive
12,CCOP(=O)(CN(CCO)CCO)OCC,inactive
13,c1ccc(Nc2ccc3ccccc3c2)cc1,inactive
14,Nc1ccc(Cl)cc1N,inactive
15,COC(=O)c1ccccc1CS(=O)(=O)NC(=O)Nc1nc(OC)cc(OC)n1,inactive
16,C1CN2CCN1CC2,inactive and 54.9 µM (active)
